Results from PubChem BioAssay AID2156 (Johns Hopkins Ion Channel Center, 2009).
Out of some 310,000 compounds screened, about 3,400 (1.1%) were called active.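 The calls were made as follows: active = fluorescence ratio B-score at most minus 3 library SDs, with starting brightness B-score within 2 library SDs (cut at about -5.5 in these data); inactive = the rest, inconclusive results apart.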 The full list was thinned out, with actives kept by preference.

molecular target: Potassium voltage-gated channel subfamily KQT member 2 (Rattus norvegicus) (UniProt O88943); assay: rat KCNQ2 potassium channel inhibitors, primary screen, cell-based, CHO-K1, FluxOR thallium flux, B-score (AID 2156); conditions: 20 min, at 10 µM; hits give low values
Sequence (O88943 whole entry, looked up): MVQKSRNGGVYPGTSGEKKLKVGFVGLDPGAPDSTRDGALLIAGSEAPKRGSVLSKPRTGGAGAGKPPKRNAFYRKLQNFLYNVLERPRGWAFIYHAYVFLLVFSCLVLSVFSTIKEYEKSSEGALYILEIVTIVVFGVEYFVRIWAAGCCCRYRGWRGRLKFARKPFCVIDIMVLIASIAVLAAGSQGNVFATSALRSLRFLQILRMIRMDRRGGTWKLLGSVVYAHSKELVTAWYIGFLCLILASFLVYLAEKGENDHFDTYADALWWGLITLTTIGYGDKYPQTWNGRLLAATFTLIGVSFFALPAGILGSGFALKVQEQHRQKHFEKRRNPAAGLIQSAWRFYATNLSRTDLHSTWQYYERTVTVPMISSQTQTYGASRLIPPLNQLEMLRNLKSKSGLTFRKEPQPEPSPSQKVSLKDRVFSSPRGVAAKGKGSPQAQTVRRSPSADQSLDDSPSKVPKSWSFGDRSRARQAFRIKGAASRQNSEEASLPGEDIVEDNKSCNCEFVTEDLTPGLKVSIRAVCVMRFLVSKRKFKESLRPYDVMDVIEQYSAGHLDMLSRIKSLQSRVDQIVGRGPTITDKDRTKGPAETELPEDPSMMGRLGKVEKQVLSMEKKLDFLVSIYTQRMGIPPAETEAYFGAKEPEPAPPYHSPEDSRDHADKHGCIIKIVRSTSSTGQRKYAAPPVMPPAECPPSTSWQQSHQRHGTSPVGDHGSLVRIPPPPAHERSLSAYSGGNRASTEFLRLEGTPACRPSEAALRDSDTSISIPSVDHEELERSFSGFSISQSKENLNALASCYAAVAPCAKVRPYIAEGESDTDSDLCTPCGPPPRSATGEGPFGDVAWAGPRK

B-score, inactive:
Cc1ccccc1NC(=O)C(C)OC(=O)CCC(=O)N(CC(C)C)c1c(N)n(CC(C)C)c(=O)[nH]c1=O (configuration not stated)
COc1ccc(NC(=O)CN(C)C(=O)c2ccc(NC3CC3)c([N+](=O)[O-])c2)cc1
COC(=O)CNC(=O)c1cc(-c2ccncc2)nc2ccccc12 -0.09
Cc1cccc(N=C2SC(C)CN2C(=O)CN2C(=O)NC3(CCCC3)C2=O)c1 (configuration not stated) -1.04
Cc1ccc(-c2nn(-c3ccc(F)cc3)cc2C(=O)NCC(c2cccs2)N2CCOCC2)cc1 (configuration not stated) -1.75
Cc1cc(C)cc(NC(=O)COc2coc(CN3CCN(c4ccccc4)CC3)cc2=O)c1
Cc1ccc(S(=O)(=O)NNC(=S)NC(C)(C)C)cc1 -0.78
CCOc1ccc(CN(Cc2ccco2)S(=O)(=O)c2ccc(-n3cnnn3)c(OC)c2)cc1
CCN(CC)c1ccc(S(=O)(=O)N2CCCCC2)cc1NC(=O)C1=COCCO1 -0.93
O=C(c1ccccc1)c1ccc(C(=O)N2CCN(c3ccccc3)CC2)cc1 -0.65
CCCCn1c(N)c(N(CC(C)C)C(=O)C2CSC3(C)CCC(=O)N23)c(=O)[nH]c1=O (configuration not stated) -1.75
CCN(CC)S(=O)(=O)c1ccc(N2CCOCC2)c(NC(=O)C2CSC3(C)CCC(=O)N23)c1 (configuration not stated)
Cc1cc(C)c(-c2csc(NC(=O)CCCc3nc4ccccc4c(=O)[nH]3)n2)c(C)c1
Cc1ccccc1NC(=O)NCC1CCN(Cc2cccc(Cl)c2)CC1
COc1ccc(NS(=O)(=O)c2ccc(C)c(C(=O)NCC(c3cccs3)N3CCOCC3)c2)cc1 (configuration not stated) -0.42
Cc1ccc(Cl)cc1NC(=O)c1ccccn1 -3.49
Cc1ccc(C)c(OCCC(=O)Nc2cccc(S(=O)(=O)N3CCCC3)c2)c1
CC(=O)c1c(C)[nH]c(C(=O)CN2C(=O)NC(C)(C)C2=O)c1C
CCCCn1c(N)c(N(CCOC)C(=O)CSCC(=O)Nc2cccc(C)c2)c(=O)[nH]c1=O
CN1/C(=C\C(=O)c2oc3ccccc3c2N)C(C)(C)c2ccccc21 -0.16
CCOC(=O)c1cnc2nc(SCc3ccccc3Cl)[nH]n2c1=O -0.81
O=C(CCNC(=O)c1ccc(Br)cc1)Nc1cccc(S(=O)(=O)N2CCCCC2)c1 -0.11
C=CCCN(Cc1ccccc1)S(=O)(=O)c1ccccc1Br
COc1cc(C(=O)NCC(=O)NCCSc2ccc(Br)cc2)cc(OC)c1OC
Cc1cccc(C)c1NC(=O)CNC(=O)c1c(C)nn(-c2ccccc2)c1C -1.69
Cc1ccc2nc(NC(=O)CSc3nc(=O)n(CCCN(C)C)c4c3CCC4)sc2c1
Cc1ccc(-c2nn(-c3ccccc3)cc2CN(Cc2ccccc2)C(=O)CCC(=O)O)o1
Cc1ccc(OCC(=O)NC(C)c2ccccc2)cc1C (configuration not stated) -1.87
Cc1cc(CNC(=O)c2cccc([N+](=O)[O-])c2)c2ccccc2n1
O=C(Nc1cccc(F)c1)[C@@H]1CCCN1 -0.48
CCN1CCN(CCNC(=O)c2ccc3c(c2)NC(=O)/C(=C\c2ccc(OC)c(OC)c2)S3)CC1 -0.06
Cc1ccc(C(=O)NC2CCCC(C)C2C)cc1S(=O)(=O)N1CCCCC1 (configuration not stated) -3.09
O=C(c1ccc(F)c(S(=O)(=O)N2CCOCC2)c1)N(CCc1ccccc1)Cc1ccccc1 -2.85
Cn1c(=O)c2c(nc(SCC(=O)Nc3ccccc3N3CCCCC3)n2C)n(C)c1=O -0.67
CCOc1ccc(NS(=O)(=O)c2ccc(C(=O)NCC(c3ccccc3OC)N3CCCC3)cc2)cc1 (configuration not stated) -1.58
NC(=O)c1ccsc1NC(=O)COC(=O)Cc1n[nH]c(=O)c2ccccc12 -1.74
Cc1onc(-c2ccccc2Cl)c1C(=O)OCC(=O)c1ccccc1 -1.85
Cc1cc2oc(=O)cc(CN3CCN(Cc4ccccc4)CC3)c2cc1C
c1ccc2c(CSCc3nc4ccccc4[nH]3)cccc2c1 -4.3
Cc1ccc(Cc2nnc(SCC(=O)Nc3ccccc3C)[nH]c2=O)cc1
COC(OC)c1ccnc(SCc2ccccc2Cl)n1 -0.02
CCOc1ccc(C(CC(=O)O)NC(=O)Cc2ccccc2)cc1OC (configuration not stated) -0.84
CCOC(=O)C1CCN(C(=O)COC(=O)C2CCN(S(=O)(=O)c3ccc4c(c3)OCCO4)CC2)CC1
CC(=O)N1CCN(C(=O)c2cc(-c3ccc(C)o3)nc3ccccc23)CC1
COc1cc(Cl)ccc1OCc1cc(C(=O)N2CC[C@@H]3CCCC[C@H]3C2)no1 -3.02
CC(Oc1cccc(Cl)c1)C(=O)Nc1ccc(S(=O)(=O)Nc2ncccn2)cc1 (configuration not stated)
CCN(C(=O)CSc1nnc(-c2ccc(OC(F)F)cc2)n1N)C1CCS(=O)(=O)C1 (configuration not stated) -0.14
CCN1C(=O)[C@H]2[C@@H](c3ccc(C)cc3)N3C(=O)N(c4cccc(Br)c4)C(=O)[C@@]3(CC)[C@H]2C1=O -0.8
CC(OC(=O)C1CC(=O)N(Cc2ccccc2)C1)C(=O)Nc1ccccc1[N+](=O)[O-] (configuration not stated)
CCCOc1ccc(C2c3c(oc4cc(C)c(C)cc4c3=O)C(=O)N2CCCN2CCOCC2)cc1 (configuration not stated) -0.39
CCOC(=O)C1CCN(C(=O)Nc2ccc(C)c(Cl)c2)CC1
COc1ccc(C(CNC(=O)COc2ccccc2OC)N2CCCCC2)cc1 (configuration not stated)
Cc1cc(OCC(=O)N(C)c2c(N)n(Cc3ccccc3)c(=O)[nH]c2=O)c(C(C)C)cc1Cl -0.02
COc1ccc(N2CC(NS(=O)(=O)c3ccc4ccccc4c3)CC2=O)cc1 (configuration not stated) -0.16
O=C(CNC(=O)C12CC3CC(CC(C3)C1)C2)OCC(=O)N1CCCCC1
CC(C)n1c(COc2ccccc2)nc2ccccc21 -0.24
Cc1cc(C)c(NC(=O)C[N+](C)(C)CC(O)COc2cccc3ccccc23)c(C)c1 (configuration not stated)
Cc1cccc(OCC(=O)NCCCNC(=O)c2ccccn2)c1 -0.01
Cn1ccsc1=NC(=O)c1cc(S(=O)(=O)N2CCOCC2)ccc1Cl -2.45
CCOc1ccc2c(c1)C(c1ccc(C)cc1)=NNC(c1ccc(C)cc1)=N2 -1.45
CC(Cc1ccccc1)C(=O)N(C)Cc1ccccc1 (configuration not stated) -0.83
COc1ccc(COC(=O)NC(C(=O)O)c2ccccc2)cc1 (configuration not stated)
Cc1ccc(NC(=O)NC(=O)N(C2CCCCC2)S(=O)(=O)c2ccccc2)cc1 -1.57
CC(=O)CC(CC(=O)NC1CCCCC1)c1ccccc1 (configuration not stated)
Cc1ccc(S(=O)(=O)N(C)c2ccc(OCC(=O)OCC(=O)N(CC#N)c3ccccc3)cc2)cc1
CCOc1ncccc1C(=O)NNC(=O)c1cccc(S(=O)(=O)Nc2ccccc2OC)c1
Cc1cc2nc3n(c2cc1C)CC1CC(C(=O)NCCC(C)C)N(C)C31 (configuration not stated)
CCS(=O)(=O)c1cc([N+](=O)[O-])c(Sc2ccccc2N)s1
O=C(COc1ccccc1Cl)Nc1ccccc1C(=O)NC1CC1
O=C(COC(=O)c1cccc(Cl)c1)Nc1ccc2[nH]c(=O)[nH]c2c1
COc1ccccc1NC(=O)C(C)OC(=O)CC1CCCC1 (configuration not stated) -1
Cc1ccc2nc(SCC(=O)N3CCN(c4ccccc4)CC3)nc(=O)n2c1 -0.18

B-score, active:
CC1CCC(NC(=O)C2c3ccccc3C(=O)N2Cc2ccc3c(c2)OCO3)CC1 (configuration not stated) -6.13
CC(=O)Nc1cccc(OCC(=O)/C=C2\N(C)c3ccccc3C2(C)C)c1 -6.18
Cc1ccc2c(c1)N(CC(=O)N(Cc1ccccn1)Cc1ccco1)C(=O)C(C(C)C)O2 (configuration not stated) -7.54
O=C(NCC1CCCO1)c1cc2c([nH]c3ccccc32)c(-c2ccc(F)cc2)n1 (configuration not stated) -8.97
COc1ccc(CCN(C(=O)COc2ccccc2)c2nc(-c3ccccc3)cs2)cc1OC -7.67
Cc1ccccc1NC(=O)CNc1ccccc1N1CCCCC1 -5.56
CN1/C(=c2/s/c(=C3/C(=O)N(c4ccccc4)NC3=Nc3ccccc3)n(C)c2=O)C(C)(C)c2ccccc21 -7.74
CCN(CC)CCOc1ccc2c(c1)C(=NNC(=O)c1ccccn1)c1cc(OCCN(CC)CC)ccc1-2 -7.1
COc1cccc(-c2cc3nc4c(c(N5CCC6(CC5)OCCO6)n3n2)CCCC4)c1 -5.95
O=C(c1cccc(C(=O)N2CCN(c3ccc(F)cc3)CC2)c1)N1CCN(c2ccc(F)cc2)CC1 -6
O=C(CCN1CCc2ccccc2C(O)(c2ccccc2)C1)c1ccc2c(c1)OCCO2 (configuration not stated) -6.97
O=[N+]([O-])c1cc(Cl)cc(/C=N/NC(=S)Nc2cc(S(=O)(=O)N3CCOCC3)ccc2Cl)c1O -8.14
Cc1ccc(C)c(NC(=O)C2Cc3ccccc3CN2C(=O)OCc2ccccc2)c1 (configuration not stated) -6.25
Clc1ccccc1SCc1nc2ccccc2[nH]1 -5.77
COc1ccc(CN(C)C(C)C(=O)NC2CCCc3ccccc32)cc1 (configuration not stated) -6.8
COC(=O)C1=C(C)N(C(C)c2ccccc2)C(=O)/C1=C\c1ccco1 (configuration not stated) -8.53
Clc1ccccc1CSc1nnc(-c2ccco2)c(-c2ccco2)n1 -9.12
Cc1cccc(C(=O)OC(C)C(=O)NC2CCCc3ccccc32)c1O (configuration not stated) -7.78
CN(Cc1ccccc1F)C(=O)C(Cc1ccccc1)NC(=O)c1ccccc1 (configuration not stated) -7.91
CC(C)(C)N1CC(c2nc3ccccc3n2Cc2ccc(F)cc2)CC1=O (configuration not stated) -5.93
